The text below walks through data of PubChem BioAssay (Tox21).

Values without a mark were called inactive. Inconclusive results are not listed. The source made the active and inactive calls. Unless noted, the call rests on the fitted dose curve.

Experiment [1] in a line: Nuclear factor erythroid 2-related factor 2/antioxidant responsive element (Nrf2/ARE) small molecule agonists: qHTS cell viability counter screen in human keratinocytes (AID 1919968; active means well fitted curve in the direction sought with a large enough effect in the repeat runs; an effect the other way counts as inactive or inconclusive; further: nearly all actives have a fitted effect of over 55% in size; further: potency means the concentration at half of the fitted maximal effect). In a few lines:
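CellTiter-Fluor fluorescence, read 1 h after reagent, gave viability in the same wells as the ARE-luciferase assay. KeratinoSens cells (1,500/well) had 23 h compound exposure at 37 C/5% CO2 following 5 h plating.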
(In general: Quantitative high-throughput screening tests each substance at several concentrations.)

Experiment [2] in a line: Nuclear factor erythroid 2-related factor 2/antioxidant responsive element (Nrf2/ARE) small molecule agonists: luciferase reporter gene qHTS assay in human keratinocytes (AID 1919969). Further: nearly all actives have a fitted effect of over 35% in size. Further: potency means the concentration at half of the fitted maximal effect. Background: A reporter such as luciferase makes a cellular process visible.
In experiment [3] the target is KiSS-1 receptor (Homo sapiens) (UniProt Q969F8). The experiment can be described thus: Human kisspeptin (KISS1R) small molecule agonists, calcium flux assay in KISS1R-HEK293 cells (AID 1920064; active means well fitted curve in the direction sought with a large enough effect in the repeat runs; an effect the other way counts as inactive or inconclusive). Put shortly: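 Agonist mode: intracellular calcium rise tracked at 1 s intervals over 3 min (480/540 nm) immediately after compound addition to dye-loaded KISS1R-HEK293 stable cells. Each compound tested at 15 concentrations in triplicate.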

Experiment [4] in a line: G protein-coupled receptor (GPCR) small molecule agonists, calcium flux assay: HEK293 wild type cell line counter screen (AID 1920065). Further: potency means the concentration at half of the fitted maximal effect. Put shortly:
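Calcium flux counter screen: compound added in agonist mode at 15 concentrations in triplicate to dye-loaded parental HEK293 cells. Fluorescence (480/540) read kinetically for 3 min; ATP served as positive control.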
In general terms: A change in cytosolic calcium serves as a functional read-out for many receptors and channels.

The nature of experiment [5]: p53 small molecule agonists, cell-based qHTS assay with human liver microsomes: qHTS cell viability counter screen (AID 1963579). Further: nearly all actives have a fitted effect of over 45% in size. Further: potency means the concentration at half of the fitted maximal effect. Put shortly:
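Metabolically activated exposure: compounds, human liver microsomes and NADPH (0.5 mg/mL final apiece) were added to p53RE-bla cells seeded 5 h earlier, left 16 h at 37 C, and then assessed for viability by CellTiter-Glo luminescence.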

Experiment [6] in a line: p53 small molecule agonists, cell-based qHTS assay with rat liver microsomes: qHTS cell viability counter screen (AID 1963580). Further: nearly all actives have a fitted effect of over 45% in size. Further: potency means the concentration at half of the fitted maximal effect. In a few lines:
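Cytotoxicity counter screen: intracellular ATP measured by CellTiter-Glo luminescence in the same wells as the beta-lactamase reporter read, on HCT-116 p53RE-bla cells exposed 16 h at 37 C to compounds with rat liver microsomes and NADPH, each 0.5 mg/mL final.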

Experiment [7] is described as follows: p53 small molecule agonists, cell-based qHTS assay: qHTS cell viability counter screen (AID 1963581). Further: nearly all actives have a fitted effect of over 45% in size. Further: potency means the concentration at half of the fitted maximal effect. In a few lines: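 Counter screen read by CellTiter-Glo luminescence (ATP content, 30 min at room temperature), run in the same wells as the beta-lactamase reporter read. HCT-116 p53RE-bla cells saw compounds for 16 h at 37 C.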
Experiment [8] can be described thus: p53 small molecule agonists, cell-based qHTS assay (AID 1963582; active means well fitted activation curve with a large enough effect in the signal ratio in the repeat runs, not every such curve was filed as active; the % refers to the signal ratio). In a few lines: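 Read-out is beta-lactamase FRET fluorescence after 2 h at room temperature with LiveBLAzer B/G substrate. p53 response element-bla cells were treated 16 h at 37 C with compounds in DMSO, added 5 h after seeding.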
Experiment [9] addresses 5-hydroxytryptamine receptor 2A (Homo sapiens) (UniProt P28223). The experiment can be described thus: 5-hydroxytryptamine receptor 2A (HTR2A) small molecule antagonists, cell-based qHTS assay (AID 1963586). Further: nearly all actives have a fitted effect of over 45% in size. Further: potency means the concentration at half of the fitted maximal effect. Put shortly:
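CHO cells stably expressing human HTR2A were plated for 18 h at 37 C, then loaded with calcium dye for 1 h. Compounds were preincubated 5 min at room temperature before DOI (4 nM solution) was added. Kinetic fluorescence was read for 3 min.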

Experiment [10] shares this target. As to the kind of experiment: 5-hydroxytryptamine receptor 2A (HTR2A) small molecule agonists, cell-based qHTS assay (AID 1963587). Further: nearly all actives have a fitted effect of over 30% in size. Further: potency means the concentration at half of the fitted maximal effect. Put shortly:
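CHO cells stably expressing human HTR2A, plated 18 h, loaded with calcium dye 1 h at 37 C. Agonist mode: compounds added and intracellular calcium fluorescence recorded kinetically for 2 min at 1 sec intervals.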

For experiment [11], the target named is Muscarinic acetylcholine receptor M1 (Homo sapiens) (UniProt P11229). As to the kind of experiment: Cholinergic receptor muscarinic 1 (CHRM1) small molecule antagonists, cell-based qHTS assay (AID 1963588). Further: nearly all actives have a fitted effect of over 40% in size. Further: potency means the concentration at half of the fitted maximal effect. In a few lines: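 Compounds were tested at 15 concentrations in three independent runs. Dye-loaded CHRM1-CHO cells were exposed 5 min at room temperature before stimulation by acetylcholine added at 50nM. Intracellular calcium was read kinetically on FDSS for 3 min.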

Experiment [12] shares this target. The experiment can be described thus: Cholinergic receptor muscarinic 1 (CHRM1) small molecule agonists, cell-based qHTS assay (AID 1963589). Further: nearly all actives have a fitted effect of over 35% in size. Put shortly:
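Agonist-mode calcium-flux screen: compounds at 15 concentrations, three independent runs, were pin-transferred onto dye-loaded human CHRM1-CHO cells. Fluorescence was then recorded kinetically every second over minutes.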

The nature of experiment [13]: cAMP Responsive Elements (CRE) small molecule agonists, cell-based qHTS assay (AID 1963590). In a few lines:
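Agonist mode: compound added to CRE-bla HEK 293T cells (2,000/well, 18 h after plating) for 3 h at 37 C/5% CO2. Reporter activity detected via FRET beta-lactamase substrate, 2 h room-temperature loading.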

The nature of experiment [14]: cAMP Responsive Elements (CRE) small molecule antagonists, cell-based qHTS assay (AID 1963591; active means well fitted inhibition curve with a large enough effect in the signal ratio in the repeat runs, not every such curve was filed as active; the % refers to the signal ratio). Put shortly:
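Antagonist mode: compounds are added alongside the adenylyl cyclase activator NKH477 (0.25 uM final) to CRE-bla HEK293T cells for 3 h. LiveBLAzer FRET substrate, 2 h at room temperature, reports bla expression.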

Experiment [15] concerns the target Beta-2 adrenergic receptor (Homo sapiens) (UniProt P07550). As to the kind of experiment: Adrenergic beta2 receptor (ADRB2) small molecule antagonists, cell-based qHTS assay (AID 1963592). Further: series mostly up to about 92 µM; nearly all actives have a fitted effect of over 50% in size. In a few lines:
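Assay format: CHO-ADRB2 cells, 18-20hr seeding at 37C/5% CO2, then compound plus 1nM isoproterenol agonist mix for 0.5hr RT. Homogeneous time-resolved fluorescence cAMP detection after 1hr, expressed as 665/615 nm ratio.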

Experiment [16] concerns the target D(2) dopamine receptor (Homo sapiens) (UniProt P14416). The experiment can be described thus: Dopamine D2 receptor (DRD2) small molecule agonists, cell-based qHTS assay (AID 1963594). Further: nearly all actives have a fitted effect of over 35% in size. Put shortly:
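HEK293 cells stably expressing human DRD2, pre-treated with PDE inhibitor Ro20-1724 (0.1 mM final) and compound 10 min at room temperature, then stimulated with NKH477 (200nM […]) for 30 min. cAMP read by HTRF (665/620 nm).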

Experiment [17] has the same target. The experiment can be described thus: Dopamine D2 receptor (DRD2) small molecule antagonists, cell-based qHTS assay (AID 1963595; active means well fitted inhibition curve with a large enough effect in the signal ratio in the repeat runs, with a control signal flat; the % refers to the signal ratio; further: potency means the concentration at half of the fitted maximal effect). Put shortly: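 Readout: HTRF cAMP, cAMP-d2 competing with cellular cAMP for anti-cAMP cryptate, read after 1 h. Cells: DRD2-HEK293. Conditions: 0.1 mM Ro20-1724, 12 nM quinpirole, 200 nM NKH477, 30 min RT.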
A short description of experiment [18]: p53 small molecule agonists, cell-based qHTS assay with rat liver microsomes (AID 1963578). Put shortly: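 Agonist mode in p53RE-bla reporter cells, with compounds co-incubated 16 h at 37 C alongside 0.5 mg/mL rat liver microsomes and 0.5 mg/mL NADPH (final), followed by a 2 h LiveBLAzer detection step.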
Experiment [19] can be described thus: p53 small molecule agonists, cell-based qHTS assay with human liver microsomes (AID 1963577). Put shortly: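 In this qHTS, p53 response-element beta-lactamase cells receive test compound together with a microsome/NADPH activating system (0.5 mg/mL final each) and are incubated 16 h at 37 C before LiveBLAzer fluorescence detection.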

Beta-2 adrenergic receptor (Homo sapiens), sequence (P07550 whole entry, looked up): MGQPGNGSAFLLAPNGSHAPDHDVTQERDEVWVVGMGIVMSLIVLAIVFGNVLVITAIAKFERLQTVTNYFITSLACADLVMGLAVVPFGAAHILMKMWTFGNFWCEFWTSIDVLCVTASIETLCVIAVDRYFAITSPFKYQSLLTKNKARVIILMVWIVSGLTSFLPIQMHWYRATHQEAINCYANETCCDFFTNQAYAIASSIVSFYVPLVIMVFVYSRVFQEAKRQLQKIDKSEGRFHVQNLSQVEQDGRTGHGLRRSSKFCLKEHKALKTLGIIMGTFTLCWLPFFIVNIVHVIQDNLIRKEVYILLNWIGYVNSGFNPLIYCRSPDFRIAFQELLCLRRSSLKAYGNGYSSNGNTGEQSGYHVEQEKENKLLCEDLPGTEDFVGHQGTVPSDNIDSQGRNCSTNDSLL
Muscarinic acetylcholine receptor M1 (Homo sapiens), sequence (P11229 whole entry, looked up): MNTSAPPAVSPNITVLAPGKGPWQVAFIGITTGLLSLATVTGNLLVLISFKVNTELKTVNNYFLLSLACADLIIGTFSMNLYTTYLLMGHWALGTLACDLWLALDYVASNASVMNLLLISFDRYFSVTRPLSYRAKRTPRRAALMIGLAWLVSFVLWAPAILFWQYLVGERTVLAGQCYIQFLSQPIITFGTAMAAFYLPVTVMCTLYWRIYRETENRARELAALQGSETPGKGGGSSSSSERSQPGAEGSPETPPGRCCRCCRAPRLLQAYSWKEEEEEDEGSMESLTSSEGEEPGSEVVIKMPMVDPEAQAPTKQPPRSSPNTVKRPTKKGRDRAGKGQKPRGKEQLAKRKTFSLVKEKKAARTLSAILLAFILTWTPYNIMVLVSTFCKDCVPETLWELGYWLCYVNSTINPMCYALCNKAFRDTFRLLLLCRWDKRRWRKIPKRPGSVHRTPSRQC
D(2) dopamine receptor (Homo sapiens), sequence (P14416 whole entry, looked up): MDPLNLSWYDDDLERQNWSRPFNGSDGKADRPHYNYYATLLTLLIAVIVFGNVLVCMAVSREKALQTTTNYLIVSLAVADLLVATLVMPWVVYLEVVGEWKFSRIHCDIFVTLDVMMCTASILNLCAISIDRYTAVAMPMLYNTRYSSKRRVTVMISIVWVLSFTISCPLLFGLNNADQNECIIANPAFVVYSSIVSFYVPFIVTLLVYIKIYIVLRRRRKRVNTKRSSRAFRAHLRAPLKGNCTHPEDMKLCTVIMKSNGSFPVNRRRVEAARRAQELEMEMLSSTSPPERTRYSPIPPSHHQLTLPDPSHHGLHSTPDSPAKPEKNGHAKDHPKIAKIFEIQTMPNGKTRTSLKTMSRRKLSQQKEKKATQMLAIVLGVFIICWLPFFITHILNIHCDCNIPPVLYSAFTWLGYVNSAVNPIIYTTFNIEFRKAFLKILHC
5-hydroxytryptamine receptor 2A (Homo sapiens), sequence (P28223 whole entry, looked up): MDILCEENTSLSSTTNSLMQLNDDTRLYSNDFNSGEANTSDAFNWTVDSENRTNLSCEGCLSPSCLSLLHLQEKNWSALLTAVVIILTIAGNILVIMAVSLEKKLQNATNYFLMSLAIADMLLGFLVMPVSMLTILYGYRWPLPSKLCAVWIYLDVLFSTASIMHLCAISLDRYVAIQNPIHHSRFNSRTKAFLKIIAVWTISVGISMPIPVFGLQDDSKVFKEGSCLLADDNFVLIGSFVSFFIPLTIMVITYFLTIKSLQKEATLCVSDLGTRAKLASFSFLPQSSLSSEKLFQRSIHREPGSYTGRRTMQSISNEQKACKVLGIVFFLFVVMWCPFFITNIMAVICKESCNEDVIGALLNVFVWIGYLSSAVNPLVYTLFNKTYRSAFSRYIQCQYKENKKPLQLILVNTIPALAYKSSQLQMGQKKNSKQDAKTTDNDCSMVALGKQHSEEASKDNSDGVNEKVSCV
KiSS-1 receptor (Homo sapiens), sequence (Q969F8 whole entry, looked up): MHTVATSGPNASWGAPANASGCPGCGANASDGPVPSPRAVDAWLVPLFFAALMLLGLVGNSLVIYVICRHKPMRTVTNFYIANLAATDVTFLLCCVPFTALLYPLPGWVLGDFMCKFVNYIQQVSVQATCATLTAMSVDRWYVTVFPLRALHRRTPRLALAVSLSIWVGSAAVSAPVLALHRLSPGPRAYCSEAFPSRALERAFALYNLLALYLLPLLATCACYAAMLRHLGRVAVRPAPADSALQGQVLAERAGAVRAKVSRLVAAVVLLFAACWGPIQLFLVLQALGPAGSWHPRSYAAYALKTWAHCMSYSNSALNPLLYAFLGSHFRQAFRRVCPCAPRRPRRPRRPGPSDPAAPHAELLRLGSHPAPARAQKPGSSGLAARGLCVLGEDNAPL

`CCOP(=O)(OCC)Oc1cc(C)nc(C(C)C)n1`: the Potency result in experiment [1], in experiment [2], in experiment [3], in [4], in experiment [5] and in [6] was “inactive” in each case. The Potency result in experiment [7], in experiment [8], in [9], in [10], in experiment [11] and in experiment [12] was “inactive” each time. In addition, the Potency entry in experiment [13], in experiment [14], in [15], in [16] and in experiment [17] was “inactive” each time.
For the molecule `Cc1ccc(C)c2ccccc12`, the Potency entry in experiment [1], in experiment [2], in [3], in [4], in [5] and in [6] was “inactive” in each case. Moreover, the Potency entry in experiment [7], in [9], in experiment [10], in [11], in experiment [12] and in [13] was “inactive” each time. The Potency entry in experiment [14], in experiment [15] and in experiment [16] was “inactive” each time.
`O=[N+]([O-])c1cc(C(F)(F)F)c(Cl)c([N+](=O)[O-])c1Nc1ncc(C(F)(F)F)cc1Cl`: the Potency in [1] was 9.69 µM (active); in experiment [2], 6.11 µM (active); in [4] it was 1.23 µM (active); in experiment [5], 45.8 µM (active); in experiment [6], 25.7 µM (active); in [7], 40.8 µM (active). In addition, the Potency in experiment [11] is 0.472 µM (active). Also, the Potency entry in experiment [3], in experiment [10], in [12], in experiment [16] and in [17] was “inactive” each time.
`O=CC=O`: the Potency result in [1], in experiment [2], in experiment [3], in [4], in experiment [5] and in [6] was “inactive” in each case. The Potency entry in experiment [7], in [9], in experiment [10], in experiment [12], in [13] and in experiment [14] was “inactive” each time. For the same molecule, the Potency result in [15] and in [17] was “inactive” throughout.
In the case of `CCCN(CCC)c1c([N+](=O)[O-])cc(S(N)(=O)=O)cc1[N+](=O)[O-]`, the Potency in experiment [1] was 51.8 µM (active); in experiment [5], 38.8 µM (active); in experiment [6], 49.4 µM (active); in experiment [10] it was 37 µM (active); in experiment [17] it was 30.6 µM (active). In addition, the Potency entry in [2], in experiment [3], in experiment [4] and in experiment [9] was “inactive” in each case.
With `CC[C@H](C)[C@H]1O[C@]2(C=C[C@@H]1C)C[C@@H]1C[C@@H](C/C=C(\C)[C@@H](O[C@H]3C[C@H](OC)[C@@H](O[C@H]4C[C@H](OC)[C@@H](O)[C@H](C)O4)[C@H](C)O3)[C@@H](C)/C=C/C=C3\CO[C@@H]4[C@H](O)C(C)=C[C@@H](C(=O)O1)[C@]34O)O2`, the Potency in experiment [1] is 16.1 µM (active); in [7], 19.1 µM (active). The Potency result in [2], in experiment [3], in experiment [4], in experiment [18], in experiment [5] and in [6] was “inactive” throughout. In addition, the Potency result in experiment [16] was “inactive”.
As to `CCN(CC)CCc1c[nH]c2ccccc12`, the Potency entry in experiment [1], in experiment [2], in experiment [3], in experiment [4], in [19] and in experiment [18] was “inactive” each time. The Potency result in [5], in [6], in experiment [8], in [11], in experiment [12] and in [13] was “inactive” throughout. Moreover, the Potency entry in [15], in experiment [16] and in experiment [17] was “inactive” in each case. For the same molecule, the Potency in [9] is 0.0221 µM (active).
